Experimental findings from PubChem BioAssay AID2283193 (EPA ToxCast) are described below.

Results filed as inconclusive are left out. Active and inactive are the calls of the source. Rule for the calls: active = hit-call score of the fitted dose curve at least 0.9, where 1 is the maximum; inconclusive = response in the unintended direction; inactive = score below 0.9.

The experiment deals with human Protein Kinase C, zeta (PKCz), PRKCZ (gene 5590) (UniProt Q05513). As to the kind of experiment: NVS_ENZ_hPKCz: NovaScreen (NVS) Enzymatic Assay for human Protein Kinase C, zeta (PKCz). The protocol:
NVS_ENZ_hPKCz is a biochemical, single-readout assay that uses extracted gene-proteins in a cell-free assay. Measurements were taken 1 hour after chemical dosing in a 384-well plate.NVS_ENZ_hPKCz is one of one assay component(s) measured or calculated from the NVS_ENZ_hPKCz assay. It is designed to make measurements of enzyme activity, a form of enzyme reporter, as detected with fluorescence intensity signals by Fluorescence and electrophoretic mobility shift technology.Data from the assay component NVS_ENZ_hPKCz was analyzed into 1 assay endpoint. This assay endpoint, NVS_ENZ_hPKCz, was analyzed in the positive analysis fitting direction relative to DMSO as the negative control and baseline of activity. Using a type of enzyme reporter, loss-of-signal activity can be used to understand changes in the enzymatic activity as they relate to the gene PRKCZ. Furthermore, this assay endpoint can be referred to as a primary readout, because this assay has produced multiple assay endpoints where this one serves a enzymatic activity function. To generalize the intended target to other relatable targets, this assay endpoint is annotated to the kinase intended target family, where the subfamily is serine/threonine kinase. […]

Sequence of human Protein Kinase C, zeta (PKCz), PRKCZ (gene 5590) (Q05513 whole entry, looked up): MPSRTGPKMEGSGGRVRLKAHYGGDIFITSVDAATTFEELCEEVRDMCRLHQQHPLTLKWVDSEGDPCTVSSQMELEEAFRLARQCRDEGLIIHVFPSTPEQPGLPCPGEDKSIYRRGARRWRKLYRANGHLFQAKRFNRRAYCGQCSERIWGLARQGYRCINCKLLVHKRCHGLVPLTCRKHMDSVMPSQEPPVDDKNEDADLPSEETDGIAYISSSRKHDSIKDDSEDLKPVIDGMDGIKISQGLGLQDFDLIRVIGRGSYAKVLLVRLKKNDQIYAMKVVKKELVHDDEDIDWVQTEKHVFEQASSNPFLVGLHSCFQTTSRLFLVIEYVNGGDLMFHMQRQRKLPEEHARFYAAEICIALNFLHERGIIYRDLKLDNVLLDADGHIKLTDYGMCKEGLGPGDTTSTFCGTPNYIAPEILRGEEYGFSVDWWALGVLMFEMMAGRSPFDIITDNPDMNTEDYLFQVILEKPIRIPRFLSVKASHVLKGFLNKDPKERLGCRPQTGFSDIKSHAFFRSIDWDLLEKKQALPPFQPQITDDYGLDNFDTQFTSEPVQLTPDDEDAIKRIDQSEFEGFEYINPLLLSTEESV

As to `CCCCC(CC)COC(=O)c1ccccc1C(=O)O` (stereo unspecified), the call was inactive.
